The campaign covered roughly 44,000 compounds. Fewer than 10 were called active. Calls come from the whole dose curve; as a rule, active = well fitted inhibition curve with a large enough effect; inconclusive = small, poorly fitted or top-dose-only effect; inactive = flat fitted curve, though single readings scatter. Only a sample is shown. Where a call stands in place of a potency, no number is given.

Tumor susceptibility gene 101 protein (Homo sapiens), sequence (Q99816 whole entry, looked up): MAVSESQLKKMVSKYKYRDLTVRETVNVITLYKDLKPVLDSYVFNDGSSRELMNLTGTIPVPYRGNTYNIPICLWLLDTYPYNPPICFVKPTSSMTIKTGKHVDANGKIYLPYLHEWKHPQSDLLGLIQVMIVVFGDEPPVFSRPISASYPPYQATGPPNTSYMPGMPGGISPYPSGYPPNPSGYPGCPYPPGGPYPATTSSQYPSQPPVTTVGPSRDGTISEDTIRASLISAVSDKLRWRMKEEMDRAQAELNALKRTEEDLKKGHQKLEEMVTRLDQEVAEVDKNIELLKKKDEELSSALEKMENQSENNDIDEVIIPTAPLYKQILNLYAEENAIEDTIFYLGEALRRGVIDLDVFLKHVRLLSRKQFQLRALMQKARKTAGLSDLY

For this test, the target named is Tumor susceptibility gene 101 protein (Homo sapiens) (UniProt Q99816). The test can be described thus: qHTS Validation Assay for Inhibitors of HIV-1 Budding by Blocking the Interaction of PTAP/TSG101: Sytravon Library Screen. To be noted: Fluorescence polarization, FITC-PTAP peptide/Tsg101, 20 min; series mostly up to 115 µM. An excerpt:
Stages of the HIV-1 replication cycle, specifically virus assembly and release, provide underexploited targets for the development of novel antiviral inhibitors. The late stages of HIV-1 replication are mediated by the Gag precursor protein, Pr55Gag. Expression of Pr55Gag is both necessary and sufficient for the production of virus-like particles from Gag-expressing cells. The Gag protein hijacks key host proteins involved in endocytic machinery of the host cell to promote endosomal processing and viral budding. The budding process requires a direct interaction between a […] (PTAP) motif in the p6 domain of Gag and the cellular endosomal sorting protein known as Tsg101. In this way, the Gag PTAP motif promotes the host cells to recruit viral particles to the plasma membrane where the new viral particles are released, effectively turning the host cells into viral factories. A fluorescence polarization assay has been developed to quantitatively measure the PTAP-Tsg101 interaction which can be used to screen for inhibitors of this interaction. This assay was run against the NCGC Sytravon Library collection. NIH Molecular Libraries Probe Production Network [MLPCN] NIH Chemical Genomics Center [NCGC] Grant: R03 MH087464-01A1 PI Name: Dr. Eric Freed, NCI
Two uL of the Tsg101 binding domain in buffer (10 mM HEPES pH 7.5; 0.15 M NaCl, 0.01% Tween 20; 3 mM EDTA;0.1 mM TCEP) was dispensed into Greiner black MB 1536-well plates (final concentration 10 uM). Then, 23 nL of compounds or DMSO were delivered to each well using a pin tool. Finally, 2 uL of a FITC-labeled peptide containing the PTAP motif (1) in the same buffer was dispensed (50 nM final concentration) and the binding was allowed to proceed for 20 min. at r.t. Fluorescent polarization was determined using FITC excitation and polarized emission filters on a Perkin Elmer Envision. Assay cut-off (positive/negative criteria): Actives defined by CRC class, <25 µM; Efficacy <60% inhibition. The total fluorescent intensity from S and P channels will be used to flag fluorescent compounds.
On the technique in general: Quantitative high-throughput screening tests each substance at several concentrations.
In the case of `COc1ccc(-c2nc3sc(CCNS(=O)(=O)c4ccc(F)c(C)c4)c(C)n3n2)cc1`, the Potency result was “inactive”. The same measure for `COc1ccc(CCNC(=O)c2ccc3c(c2)nc(C)n3-c2ccc(Br)cc2)cc1OC`: “inactive”.

Regarding `COc1cc(C(=O)N2CCN(c3ccc(Nc4ccc(C)cc4)nn3)CC2)cc(OC)c1OC`, the Potency entry was “inactive”. The same measure for `COc1ccc(-c2csc(-c3c(N)c(C(=O)c4ccc(OC)c(OC)c4)n4ccccc34)n2)cc1`: “inactive”.

Turning to `COc1cc(OC)c(NC(=O)c2cnc(N3CCCC3)nc2C)cc1Cl`, the Potency result is “inactive”.

As to `Cc1ccc(OCCSc2nc(-c3cccs3)nc3cc(=O)[nH]n23)cc1Cl`, the Potency entry was “inactive”. Turning to `O=C(c1cccc(Br)c1)N1CCN(Cc2cc(=O)n3nc(-c4ccccc4)sc3n2)CC1`, the Potency result is “inactive”. For `O=C(c1cc(-c2ccc(F)cc2)on1)N1CCN(c2ccc(F)cc2)CC1`, the Potency result was “inactive”. With `CSc1ccc(CCNC(=O)c2ccc3c(c2)nc2n3CCOC2)cc1`, the Potency entry was “inactive”. On to `COc1ccc(N2C(=O)CS(=O)(=O)C23C(=O)N(Cc2ccc(C)cc2)c2ccccc23)cc1Cl` (stereo not drawn), for which the Potency entry was “inactive”.

As for `CCOC(=O)c1c(NC(=O)c2ccc(S(=O)(=O)N(CC)CC)cc2)sc2c1CCCCC2`, the Potency result was “inactive”. Turning to `Cc1cc(C)c2oc(C(=O)Nc3c(C(=O)Nc4ccccc4)oc4ccccc34)cc(=O)c2c1`, the Potency entry is “inactive”. With `Cc1ccc(C)c(N2CCN(S(=O)(=O)c3ccc4c(c3)C(C(C)C)C(=O)N4)CC2)c1` (stereo not drawn), the Potency entry is “inactive”. Turning to `NS(=O)(=O)c1ccc(NC(=O)COc2ccc(S(=O)(=O)NC3CCCCC3)cc2)cc1`, the Potency result was “inactive”. `CCC(=O)N1CCc2cc(Br)cc(S(=O)(=O)Nc3ccc(C)cc3C)c21`: the Potency entry is “inactive”. The same measure for `CCc1ccc(S(=O)(=O)Nc2cc3c(C(=O)OCc4ccccc4)c(C)oc3c3ccccc23)cc1`: “inactive”.

Consider `O=C(COc1ccccc1F)Nc1ccc(C(=O)OCc2cc(=O)n3nc(C4CC4)sc3n2)cc1`, for which the Potency result is “inactive”. As for `Cc1ccc(S(=O)(=O)c2nc(-c3cccs3)oc2N2CCCCC2)cc1`, the Potency result is “inactive”. With `COc1ccccc1C(=O)Nc1c(C(=O)N(C)Cc2ccccc2)sc2nc(C)c(Cl)c(C)c12`, the Potency result is “inactive”. The same measure for `Cc1nc2ccc(S(=O)(=O)N(CC(=O)Nc3ccc(F)cc3)Cc3ccccc3)cc2s1`: “inactive”; for `CCOc1ccccc1C(=O)Nc1ccc(S(=O)(=O)N2CCCCC2c2cccnc2)cc1` (stereo not drawn): “inactive”. Regarding `Cc1ccc(OCC(=O)OCc2cc(=O)n3nc(C4CC4)sc3n2)cc1`, the Potency entry is “inactive”.

Consider `COc1ccccc1CNc1nc2ccc(Cl)cc2n2cnnc12`, for which the Potency entry was “inactive”.

For the compound `COc1ccc(-c2nc(Cn3c(=O)cc(C)c4c(C)nn(-c5ccccc5)c43)c(C)o2)cc1OC`, the Potency result is “inactive”. In the case of `CC1(C)N=C(SCc2ccccc2Cl)c2ccccc2N1`, the Potency result is “inactive”. The same measure for `CCC(=O)Nc1ccccc1-c1nc2ccccc2n(CC(=O)Nc2ccc(C)c(C)c2)c1=O`: “inactive”. For the compound `CCOc1ccccc1C(=O)Nc1ccc2c(c1)N(C)C(=O)c1ccccc1S2`, the Potency entry is “inactive”.

Turning to `O=C(NCCC1=CCCCC1)c1ccc2c(c1)N(Cc1ccccc1F)C(=O)c1ccccc1S2(=O)=O`, the Potency entry was “inactive”. For the compound `Cc1cc(Nc2cccc(C(F)(F)F)c2)nc2ccc(NC(=O)c3ccc(=O)[nH]c3)cc12`, the Potency result is “inactive”. On to `O=C(CCS(=O)(=O)c1ccccc1)N(Cc1cccnc1)c1nc2c(F)cccc2s1`, for which the Potency result is “inactive”. Turning to `CCOC(=O)C1CCC(CN(Cc2ccc(OC)cc2)S(=O)(=O)c2ccc(F)c(C(=O)Nc3cc(C)ccc3C)c2)CC1` (stereo not drawn), the Potency entry is “inactive”. The same measure for `COc1cc(NC(=O)CSc2nc3nc(C)c(Cc4ccc(C)cc4)c(C)n3n2)cc(OC)c1OC`: “inactive”; for `CC1=C(C(=O)OCC2CCCCC2)C(c2c(F)cccc2Cl)CC(=O)N1` (stereo not drawn): “inactive”.

Turning to `CCOC(=O)N1CCc2c(sc3c2c(=O)n(-c2ccc(CC)cc2)c(=O)n3C)C1`, the Potency entry is “inactive”. The same measure for `CCc1nn(CCCC(=O)NCc2ccccc2OC)c(=O)c2cc3occc3n12`: “inactive”. The same measure for `CCN(CC)S(=O)(=O)c1ccc(C(=O)N=c2sc3cccc(OC)c3n2C)cc1`: “inactive”.

On to `Cc1nnc(N2CCC(C(=O)Nc3ccc(F)cc3)CC2)c2nn(-c3ccc(Cl)cc3)c(C)c12`, for which the Potency entry was “inactive”. With `Cc1ccc(C(=O)Nc2ccc(C(=O)O)cc2)cc1S(=O)(=O)Nc1ccccc1`, the Potency entry was “inactive”. The same measure for `Cc1ccc(NC(=O)CSc2nnc3[nH]c(=O)cc(C)n23)cc1Cl`: “inactive”; for `CCOC(=O)C(Cc1ccccc1)NC(=O)CCc1c(C)nc2c(c(C)nn2-c2ccc(C)c(C)c2)c1C` (stereo not drawn): “inactive”; for `CC(C)c1ccc(S(=O)(=O)Nc2ccc(O)c(Sc3nc4ccccc4s3)c2)cc1`: “inactive”.

For the compound `CCCCCCn1nnc2sc(-c3ccccc3)cc2c1=O`, the Potency entry is “inactive”. The same measure for `COc1ccccc1-c1ccnc2[nH]n(-c3ccccc3)c(=O)c12`: “inactive”; for `Cc1cccc(-c2nc(SCC(=O)Nc3cc(C)on3)c3c(=O)n(C)c(=O)n(C)c3n2)c1`: “inactive”; for `O=C(CNS(=O)(=O)c1cccs1)N1CCN(c2ccccc2Cl)CC1`: “inactive”. With `COc1ccccc1OCC(=O)Nc1nnc2n1CCS2`, the Potency entry is “inactive”. Regarding `COc1cccc(N=C2SC(C(=O)Nc3cccc(Cl)c3)CC(=O)N2C)c1` (stereo not drawn), the Potency entry was “inactive”. On to `COc1ccc(Cn2c(=O)n(-c3ccccc3C)c(=O)c3c4c(sc32)CN(C(C)=O)CC4)cc1`, for which the Potency result is “inactive”.

For the origin of these results see PubChem BioAssay AID1347069 (National Center for Advancing Translational Sciences (NCATS), 2019).
